Inconclusive results are not listed. Calls of active or inactive are those of the source. Unless noted, calls come from the whole dose curve; as a rule, active = well fitted curve in the direction sought with a large enough effect; inconclusive = small, poorly fitted or top-dose-only effect, or another doubt; inactive = no such curve, though single readings can be large; an effect the other way counts as inactive or inconclusive.
Experiments:
[1] = AP1 Signaling Pathway (AID 357; active = well fitted curve in either direction with a large enough effect, not every such curve was filed as active; note: % is set by controls: 0 for no effect and ±100 for the full control effect); details: ME-180 AP-1-bla reporter, EGF-induced, beta-lactamase ratio, 5 h; at 7.69 µM (top of the series) unless noted
How it was run: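 Modulation of EGF-driven AP-1 transcription was assessed with a beta-lactamase reporter in ME-180 cells. Compound and EC50 EGF were co-incubated 5 hours at 37 °C before 2.5-hour CCF4 loading at room temperature and dual-emission reading.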

[2] = target: Cytochrome P450 1A2 (Homo sapiens) (UniProt P05177); experiment: p450-cyp1a2 (AID 410; calls by dose curve; note: potency is the fitted concentration of half-maximal effect)
Cytochrome P450 1A2 (Homo sapiens), sequence (P05177 whole entry, looked up): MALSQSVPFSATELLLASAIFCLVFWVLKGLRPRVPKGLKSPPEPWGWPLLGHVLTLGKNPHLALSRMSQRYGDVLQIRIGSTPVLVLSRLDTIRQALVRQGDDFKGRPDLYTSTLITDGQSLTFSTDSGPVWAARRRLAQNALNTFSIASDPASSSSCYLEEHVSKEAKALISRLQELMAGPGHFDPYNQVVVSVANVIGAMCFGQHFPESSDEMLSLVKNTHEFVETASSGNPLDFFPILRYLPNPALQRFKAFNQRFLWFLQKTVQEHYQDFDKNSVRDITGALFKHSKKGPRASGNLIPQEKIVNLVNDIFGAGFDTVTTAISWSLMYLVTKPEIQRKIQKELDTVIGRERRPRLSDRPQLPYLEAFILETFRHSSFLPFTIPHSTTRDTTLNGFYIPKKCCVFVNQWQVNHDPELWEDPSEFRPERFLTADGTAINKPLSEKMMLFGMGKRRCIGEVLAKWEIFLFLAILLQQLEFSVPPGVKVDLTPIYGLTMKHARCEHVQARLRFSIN
How it was run: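 Luminescent demethylation readout: Luciferin-ME (100uM, equal to Km) turned over by 20nM CYP1A2 for 60 min at room temperature after NADPH regeneration addition, following 10 min compound preincubation. Normalization used 57 uM furafylline as full inhibition.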

[3] = Stat Signaling Pathway (AID 446; active = well fitted curve in either direction with a large enough effect, not every such curve was filed as active;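 note: ME-180 cervical cancer cells given 40 pM IL-6 alongside compound; SIE-controlled beta-lactamase reporter measured as 460/530 nm FRET emission ratio; % is set by controls: 0 for no effect and ±100 for the full control effect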); details: ME-180 (cervical carcinoma) SIE beta-lactamase reporter, IL-6 stimulated, 5 h; at 7.69 µM (top of the series) unless noted
How it was run: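 Overnight-plated ME-180 cells bearing a STAT Inducible Element beta-lactamase reporter; 5 h co-exposure to compound and 40 pM IL-6; values normalized to 300 pM IL-6 and 125 nM JAK inhibitor controls.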

[4] = target: Glucocorticoid receptor (Homo sapiens) (UniProt P04150); experiment: GR-GFP Redistribution (AID 450;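 active = compounds whose dose series gives a full or clear partial fitted curve of increased nuclear translocation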; note: potency is the fitted concentration of half-maximal effect); details: U2OS GR-GFP nuclear translocation, laser cytometry, 2 h
Glucocorticoid receptor (Homo sapiens), sequence (P04150 whole entry, looked up, the tested form may be a part): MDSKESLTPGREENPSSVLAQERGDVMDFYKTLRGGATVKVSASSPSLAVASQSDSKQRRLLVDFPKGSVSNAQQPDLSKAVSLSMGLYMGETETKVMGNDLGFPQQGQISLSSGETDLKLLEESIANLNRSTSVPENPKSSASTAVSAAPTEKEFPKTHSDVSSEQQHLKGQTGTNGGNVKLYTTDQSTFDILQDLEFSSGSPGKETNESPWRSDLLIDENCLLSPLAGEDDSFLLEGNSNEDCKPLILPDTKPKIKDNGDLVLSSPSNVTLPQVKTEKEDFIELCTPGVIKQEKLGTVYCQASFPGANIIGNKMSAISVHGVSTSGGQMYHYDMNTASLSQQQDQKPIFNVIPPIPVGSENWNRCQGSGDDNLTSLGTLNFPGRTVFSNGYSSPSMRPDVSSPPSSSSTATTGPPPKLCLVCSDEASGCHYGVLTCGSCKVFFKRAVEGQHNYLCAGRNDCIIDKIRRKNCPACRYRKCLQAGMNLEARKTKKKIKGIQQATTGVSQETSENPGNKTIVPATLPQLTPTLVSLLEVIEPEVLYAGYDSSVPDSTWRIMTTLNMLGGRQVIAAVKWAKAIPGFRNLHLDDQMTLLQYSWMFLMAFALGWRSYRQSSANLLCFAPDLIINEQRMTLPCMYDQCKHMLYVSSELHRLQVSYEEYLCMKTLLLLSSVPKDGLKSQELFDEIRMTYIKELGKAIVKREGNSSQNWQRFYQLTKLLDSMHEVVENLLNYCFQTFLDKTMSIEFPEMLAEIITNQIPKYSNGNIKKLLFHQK

[5] = target: Glucocorticoid receptor (Homo sapiens) (UniProt P04150); experiment: GR-EFC Redistribution (AID 451; calls by dose curve; note: potency is the fitted concentration of half-maximal effect); details: CHO-K1 GR-EFC translocation, beta-gal luminescence, 2 h
How it was run: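 CHO-K1 cells stably expressing nuclear-localized β-gal enzyme acceptor and GR fused C-terminally to the enzyme donor fragment; ligand-driven nuclear translocation restores β-gal by complementation. Compounds titrated up to 46 uM final, 2 h at 37 °C; luminescence read.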

[6] = target: Mitogen-activated protein kinase 10 (Mus musculus) (UniProt Q61831); experiment: JNK3 AlphaScreen Assay (AID 530; active = well fitted curve in either direction with a large enough effect, not every such curve was filed as active;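 note: kinase came from lysate of stimulated human HepG2 cells; signal reports phosphorylation of biotinylated GST-cJun 1-79 at Ser73 with 10 µM ATP; % is set by controls: 0 for no effect and ±100 for the full control effect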)
How it was run: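 Phosphorylation of biotinylated GST-cJun(1-79) at Ser73 is measured by AlphaScreen proximity luminescence. Enzyme is JNK3 in HepG2 lysates activated with interleukin-1beta and tumor necrosis factor alpha; ATP is 10 uM final.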

[7] = target: 3',5'-cyclic-AMP phosphodiesterase 4B (Homo sapiens) (UniProt Q07343); experiment: qHTS Assay for Inhibitors of PDE-IV (AID 607; active = well fitted activation curve with a large enough effect in the main read-out, with a control signal flat, not every such curve was filed as active; note: % of control where 0% means no effect)
3',5'-cyclic-AMP phosphodiesterase 4B (Homo sapiens), sequence (Q07343 whole entry, looked up): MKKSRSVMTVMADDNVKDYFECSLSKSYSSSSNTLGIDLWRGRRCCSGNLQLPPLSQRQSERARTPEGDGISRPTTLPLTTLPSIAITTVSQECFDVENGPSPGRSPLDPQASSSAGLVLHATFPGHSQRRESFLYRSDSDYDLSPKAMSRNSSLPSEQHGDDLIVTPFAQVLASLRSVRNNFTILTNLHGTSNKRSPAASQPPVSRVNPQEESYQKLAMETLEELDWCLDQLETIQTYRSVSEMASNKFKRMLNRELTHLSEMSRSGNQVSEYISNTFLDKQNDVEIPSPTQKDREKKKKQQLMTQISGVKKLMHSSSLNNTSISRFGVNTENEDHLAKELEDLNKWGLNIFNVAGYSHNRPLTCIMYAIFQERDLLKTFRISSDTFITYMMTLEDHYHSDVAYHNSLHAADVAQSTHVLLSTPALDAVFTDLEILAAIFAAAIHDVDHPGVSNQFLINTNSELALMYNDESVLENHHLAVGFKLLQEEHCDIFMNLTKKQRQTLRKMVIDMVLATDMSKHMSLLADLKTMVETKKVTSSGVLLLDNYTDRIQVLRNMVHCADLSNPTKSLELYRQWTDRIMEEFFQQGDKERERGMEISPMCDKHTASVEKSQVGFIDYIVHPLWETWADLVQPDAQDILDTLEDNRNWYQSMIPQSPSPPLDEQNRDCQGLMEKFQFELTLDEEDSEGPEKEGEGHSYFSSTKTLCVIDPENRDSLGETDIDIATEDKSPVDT
How it was run: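 Live HEK293 cells with a modified cyclic nucleotide-gated (CNG) channel report intracellular cAMP via membrane-potential dye fluorescence (ex 535/em 590 nm). Endogenous PDE-IV was targeted. Compounds were tested at up to 22.9 uM final; RO 20-1724 100 uM served as control.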

[8] = qHTS Assay for Lipid Storage Modulators (AID 1519; calls by dose curve); details: Drosophila S3 cells, BODIPY lipid droplet/cell ratio, laser cytometry, cells loaded with oleic acid; for activity change, negative = inhibition: at 57.5 µM (top of the series)
How it was run: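 Cells seeded at 5,000 per well were treated with compounds over a concentration series and loaded with oleic acid (400 uM, as added). Lipid droplet fluorescence (488 nm excitation, 500-530 nm channel) was read by laser-scanning cytometry and normalized to 20 uM Triacsin C.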

[9] = target: Dual specificity protein kinase CLK4 (Homo sapiens) (UniProt Q9HAZ1); experiment: qHTS Assay for Inhibitors of CDC-like Kinase 4 (Kinase-Glo Assay) (AID 1770); note: nearly all actives have a fitted effect of over 65% in size; note: potency is the fitted concentration of half-maximal effect
Dual specificity protein kinase CLK4 (Homo sapiens), sequence (Q9HAZ1 whole entry, looked up): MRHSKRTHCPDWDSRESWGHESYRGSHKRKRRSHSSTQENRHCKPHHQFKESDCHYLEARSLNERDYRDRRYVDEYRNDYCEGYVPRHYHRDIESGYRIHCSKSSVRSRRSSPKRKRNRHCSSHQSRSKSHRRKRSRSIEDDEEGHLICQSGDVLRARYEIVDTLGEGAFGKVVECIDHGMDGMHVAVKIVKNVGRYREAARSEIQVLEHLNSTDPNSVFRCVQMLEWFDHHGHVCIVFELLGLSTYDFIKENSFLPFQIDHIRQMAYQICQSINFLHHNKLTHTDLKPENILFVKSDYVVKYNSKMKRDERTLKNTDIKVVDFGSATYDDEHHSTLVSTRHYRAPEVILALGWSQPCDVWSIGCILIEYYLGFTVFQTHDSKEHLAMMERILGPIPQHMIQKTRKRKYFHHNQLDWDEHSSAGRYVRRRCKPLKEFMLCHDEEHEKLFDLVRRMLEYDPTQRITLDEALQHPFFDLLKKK
How it was run: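 Recombinant human Clk4 (25 nM) phosphorylated RS repeat peptide (100 uM) with 1 uM ATP in Tris pH 7.5/MgCl2/EGTA/DTT/Triton buffer for 4.5 h at room temperature. Residual ATP was quantified by Kinase-Glo luciferase luminescence.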

[10] = target: Dual specificity protein kinase CLK4 (Homo sapiens) (UniProt Q9HAZ1); experiment: qHTS Assay for Inhibitors of CDC-like Kinase 4 (ADP-Glo Assay) (AID 1771); note: nearly all actives have a fitted effect of over 70% in size; note: potency is the fitted concentration of half-maximal effect
How it was run: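 ADP production was read by ADP-Glo luminescence after residual ATP depletion, following 1 h room-temperature reaction of 25 nM Clk4, 1 uM ATP and 100 uM RS peptide with MgCl2, EGTA, DTT and Triton X-100.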

[11] = target: Dual specificity protein kinase CLK4 (Homo sapiens) (UniProt Q9HAZ1); experiment: qHTS Assay for Inhibitors of CDC-like Kinase 4 (ADP-FP Assay) (AID 1795); note: % is set by controls: 0 for no effect and ±100 for the full control effect; nearly all actives have a fitted effect of over 60% in size
How it was run: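 Recombinant human Clk4 (6.25 nM) phosphorylated RS repeat peptide (100 uM) with 1 uM ATP in Tris pH 7.5/MgCl2/EGTA/DTT/Triton buffer for one hour. ADP was quantified by Transcreener competitive fluorescence polarization against an ADP calibration curve.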

[12] = Primary qHTS for small molecule stabilizers of the endoplasmic reticulum resident proteome: Secreted ER Calcium Modulated Protein (SERCaMP) assay (AID 1508630); note: % is set by controls: 0 for no effect and ±100 for the full control effect
How it was run: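 The SH-SY5Y reporter protocol was run at 3 concentrations up to 38.3 uM (primary) or 11 concentrations (follow-up): 16 h compound, 100 nM thapsigargin for 4 h, then extracellular luciferase luminescence.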

[13] = target: Lysosomal acid glucosylceramidase (Homo sapiens) (UniProt P04062); experiment: Glucocerebrosidase-p2 (AID 348; in the data active = potency below about 10 µM; note: potency is the fitted concentration of half-maximal effect); details: purified GBA, blue fluorogenic substrate, 40 min
Lysosomal acid glucosylceramidase (Homo sapiens), sequence (P04062 whole entry, looked up): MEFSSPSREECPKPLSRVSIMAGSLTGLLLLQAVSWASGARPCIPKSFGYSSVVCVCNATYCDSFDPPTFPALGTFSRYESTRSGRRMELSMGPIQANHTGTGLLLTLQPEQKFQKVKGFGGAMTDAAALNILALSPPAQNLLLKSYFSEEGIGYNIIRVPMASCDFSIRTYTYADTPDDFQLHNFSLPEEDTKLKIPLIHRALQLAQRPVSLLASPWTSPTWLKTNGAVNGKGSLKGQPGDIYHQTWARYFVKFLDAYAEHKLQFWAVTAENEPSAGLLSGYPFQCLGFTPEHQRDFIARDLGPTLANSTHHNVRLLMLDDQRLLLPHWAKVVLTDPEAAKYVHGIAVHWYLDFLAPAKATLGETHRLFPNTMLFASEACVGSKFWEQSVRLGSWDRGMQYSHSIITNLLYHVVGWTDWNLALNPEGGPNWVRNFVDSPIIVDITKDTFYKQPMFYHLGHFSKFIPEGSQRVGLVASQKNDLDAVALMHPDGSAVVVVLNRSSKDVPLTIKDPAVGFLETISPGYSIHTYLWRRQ
How it was run: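 Normal human glucocerebrosidase (0.2 nM) with blue fluorogenic substrate (80 uM final) in citrate/phosphate pH 5.9 with 10mM sodium taurocholate, 0.01% tween-20; 40 min RT, NaOH/glycine stop; fluorescence Ex 365/Em 440; AC50 from a titration from 0.6 nM upwards.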

[14] = NFAT Signaling Pathway (AID 444; active = well fitted curve in either direction with a large enough effect, not every such curve was filed as active); details: Jurkat NFAT-bla M1, carbachol, beta-lactamase ratio, 5 h; at 7.69 µM (top of the series) unless noted
How it was run: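 Jurkat cells carrying an NFAT-driven β-lactamase reporter and co-transfected muscarinic M1 receptor were treated with compound plus carbachol (1 uM final, an EC50 level) for 5 h at 37 °C. CCF4 loading followed for 1 h at RT; 460/530 nm ratio gave %activity.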

[15] = target: Cytochrome P450 3A4 (Homo sapiens) (UniProt P08684); experiment: qHTS Assay for Activators of Cytochrome P450 3A4 (AID 885); note: nearly all actives have a fitted effect of over 65% in size
Cytochrome P450 3A4 (Homo sapiens), sequence (P08684 whole entry, looked up): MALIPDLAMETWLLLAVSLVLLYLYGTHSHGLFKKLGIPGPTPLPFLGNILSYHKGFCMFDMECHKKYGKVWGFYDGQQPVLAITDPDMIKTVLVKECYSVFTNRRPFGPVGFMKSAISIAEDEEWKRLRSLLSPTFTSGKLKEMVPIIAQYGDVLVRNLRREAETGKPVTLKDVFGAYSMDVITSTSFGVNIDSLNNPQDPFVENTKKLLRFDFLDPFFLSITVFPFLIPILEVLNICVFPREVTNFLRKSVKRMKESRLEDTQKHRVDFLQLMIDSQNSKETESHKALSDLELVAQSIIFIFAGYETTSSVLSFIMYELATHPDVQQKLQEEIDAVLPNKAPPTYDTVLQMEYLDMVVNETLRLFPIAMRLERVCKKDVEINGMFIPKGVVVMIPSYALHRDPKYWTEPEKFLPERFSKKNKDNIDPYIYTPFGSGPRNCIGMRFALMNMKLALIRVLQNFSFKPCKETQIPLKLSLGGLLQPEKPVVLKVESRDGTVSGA
How it was run: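 Using 20nM recombinant human CYP3A4 in potassium phosphate (200mM), substrate Luciferin-PPXE at 25uM, luminescent luciferin detection followed a 60-min RT NADPH reaction; data scaled to 57 uM ketoconazole.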

[16] = target: Ubiquitin carboxyl-terminal hydrolase 1 (Homo sapiens) (UniProt O94782); experiment: Inhibitors of USP1/UAF1: Pilot qHTS (AID 504865); note: nearly all actives have a fitted effect of over 35% in size; note: potency is the fitted concentration of half-maximal effect
Ubiquitin carboxyl-terminal hydrolase 1 (Homo sapiens), sequence (O94782 whole entry, looked up): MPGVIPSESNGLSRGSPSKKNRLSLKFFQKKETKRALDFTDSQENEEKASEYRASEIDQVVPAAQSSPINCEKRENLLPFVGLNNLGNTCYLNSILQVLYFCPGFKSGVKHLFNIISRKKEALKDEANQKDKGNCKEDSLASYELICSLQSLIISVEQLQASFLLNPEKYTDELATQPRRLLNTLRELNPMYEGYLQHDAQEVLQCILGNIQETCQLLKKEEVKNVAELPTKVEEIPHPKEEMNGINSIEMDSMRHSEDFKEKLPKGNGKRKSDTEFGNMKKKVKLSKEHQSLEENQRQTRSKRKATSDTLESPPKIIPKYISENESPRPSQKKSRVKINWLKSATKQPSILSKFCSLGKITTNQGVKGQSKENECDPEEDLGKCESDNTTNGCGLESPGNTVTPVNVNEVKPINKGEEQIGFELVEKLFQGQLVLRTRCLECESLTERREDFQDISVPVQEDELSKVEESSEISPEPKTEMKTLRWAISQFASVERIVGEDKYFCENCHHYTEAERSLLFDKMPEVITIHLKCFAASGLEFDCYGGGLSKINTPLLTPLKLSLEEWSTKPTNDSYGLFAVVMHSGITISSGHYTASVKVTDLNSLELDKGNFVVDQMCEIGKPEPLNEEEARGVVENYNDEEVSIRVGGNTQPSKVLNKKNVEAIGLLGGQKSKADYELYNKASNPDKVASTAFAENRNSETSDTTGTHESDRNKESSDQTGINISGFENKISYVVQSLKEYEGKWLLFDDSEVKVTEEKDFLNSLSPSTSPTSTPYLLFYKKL
How it was run: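 USP1/UAF1 complex (1nM) preincubated with compound 15 min at room temperature, then Ub-Rho substrate (150nM final) added. Fluorescence read kinetically at 480/540 nm, 6 reads every 60 seconds. Buffer: 50mM HEPES pH 7.8, 0.5mM EDTA, 0.1 mg/ml BSA, 1mM TCEP, 0.01% Tween-20.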

[17] = measured here: cell count channel max response
[18] = measured here: lipid channel max response

| SMILES | activity change, negative = inhibition [1] | Potency [2] | activity, negative = inhibition [3] | Potency [4] | Potency [5] | outcome [6] | Potency [7] | activity change, negative = inhibition [8] | max response [8, 17] | max response [8, 18] | Potency [9] | Potency [10] | Potency [11] | Potency [12] | Potency [13] | activity change, negative = inhibition [14] | Potency [15] | Potency [16] |
| --- | --- | --- | --- | --- | --- | --- | --- | --- | --- | --- | --- | --- | --- | --- | --- | --- | --- | --- |
| COCCn1c(=O)c(C)nc2cnc(N(C)C)nc21 | 3.65% (inactive) | 3.98 µM (active) | -5.78% (inactive) | > 9.22 µM (inactive) | > 46 µM (inactive) | inactive | inactive | 4.96% (inactive) | 17.2% | 22.8% | inactive | inactive | inactive | inactive |  |  |  |  |
| COc1ccccc1CNc1cc(-c2c(C)noc2C)ncn1 | 14.8% (inactive) | 5.01 µM (active) | -4.72% (inactive) | > 46 µM (inactive) | > 46 µM (inactive) | inactive | inactive | 10.8% (inactive) | 30% | 41.7% | 15.8 µM (active) | 17.8 µM (active) |  | inactive | > 11.4 µM (inactive) | -3.28% (inactive) | inactive | inactive |
| O=c1cnc2cnc(Oc3cccc(Cl)c3)nc2n1C[C@H]1CCCO1 | -1.71% (inactive) | 5.01 µM (active) | -13.3% (inactive) |  | > 46 µM (inactive) | inactive | inactive | 5.57% (inactive) | 22.7% | 29.8% | inactive | inactive | inactive | inactive |  | 1.72% (inactive) |  | inactive |
| CCNc1ncc2nc(-c3ccc(OC)cc3)c(=O)n(CCOC)c2n1 | -6.96% (inactive) | 1.26 µM (active) | -11.3% (inactive) | > 9.22 µM (inactive) | > 46 µM (inactive) | inactive | inactive | 4.42% (inactive) | 20.7% | 27.3% | inactive | inactive | inactive | inactive |  | 6.8% (inactive) | inactive | inactive |
| Clc1ccccc1-c1nccc(NCc2cccs2)n1 | 15.2% (inactive) |  | 1.89% (inactive) | > 46 µM (inactive) | > 46 µM (inactive) | inactive |  | 7.3% (inactive) | 8.1% | 18.5% | inactive | inactive | inactive | inactive |  | 0.38% (inactive) |  | 28.2 µM (active) |
| Cn1cc(-c2nc3cncnc3n(Cc3ccc(F)cc3)c2=O)c2ccccc21 | -19.3% (inactive) | 1.26 µM (active) | -7.96% (inactive) | > 9.22 µM (inactive) | > 46 µM (inactive) | inactive |  | 6.13% (inactive) | 15.3% | 20.1% | inactive | inactive |  | inactive | > 11.4 µM (inactive) | -18.4% (inactive) |  | inactive |

— PubChem BioAssay (NCATS)
